Where “and” joins values, the source holds several entries; their conditions need not be identical. Equal values may be shown once. Results filed as inconclusive are left out. Calls of active or inactive are those of the source. Unless noted, calls follow the shape of the full dose curve.
Key:
[1] = target: Peroxisome proliferator-activated receptor gamma (Homo sapiens) (UniProt P37231); assay: qHTS assay for small molecule antagonists of peroxisome proliferator-activated receptor gamma signaling (AID 588537; active = well fitted inhibition curve with a large enough effect in the signal ratio, with a control signal flat, not every such curve was filed as active; the % refers to the signal ratio; also: potency is read from the fitted curve at half-maximal effect)
Chain of Peroxisome proliferator-activated receptor gamma (Homo sapiens) (P37231 whole entry, looked up): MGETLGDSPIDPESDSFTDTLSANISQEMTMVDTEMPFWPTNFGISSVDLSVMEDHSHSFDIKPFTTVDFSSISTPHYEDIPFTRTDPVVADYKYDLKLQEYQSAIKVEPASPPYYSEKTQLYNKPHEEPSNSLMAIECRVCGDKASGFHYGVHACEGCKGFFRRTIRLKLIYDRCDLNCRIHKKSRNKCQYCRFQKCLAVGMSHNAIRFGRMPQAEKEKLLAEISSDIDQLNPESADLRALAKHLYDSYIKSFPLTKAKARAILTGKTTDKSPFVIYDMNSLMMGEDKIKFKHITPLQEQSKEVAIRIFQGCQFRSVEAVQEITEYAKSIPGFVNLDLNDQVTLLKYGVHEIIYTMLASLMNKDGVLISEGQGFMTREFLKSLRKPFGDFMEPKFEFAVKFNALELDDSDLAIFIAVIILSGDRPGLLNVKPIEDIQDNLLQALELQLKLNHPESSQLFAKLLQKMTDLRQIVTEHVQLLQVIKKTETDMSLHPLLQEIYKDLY
In short: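 PPARγ-UAS-bla HEK293 cells (3000/well) in 1% charcoal/dextran-stripped FBS are treated with compound, then stimulated with 50 nM rosiglitazone for 16 h at 37 °C. Read-out is CCF4 β-lactamase fluorescence after 2 h at RT. IC50 comes from Hill fits normalised to rosiglitazone and DMSO.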

[2] = target: Vitamin D3 receptor (Homo sapiens) (UniProt P11473); assay: qHTS assay for small molecule antagonists of vitamin D receptor signaling (AID 588541);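 also: receptor activated by calcitriol during compound treatment; series mostly up to about 77 µM; % is scaled to controls: 0 for no effect and ±100 for the full control effect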
Chain of Vitamin D3 receptor (Homo sapiens) (P11473 whole entry, looked up): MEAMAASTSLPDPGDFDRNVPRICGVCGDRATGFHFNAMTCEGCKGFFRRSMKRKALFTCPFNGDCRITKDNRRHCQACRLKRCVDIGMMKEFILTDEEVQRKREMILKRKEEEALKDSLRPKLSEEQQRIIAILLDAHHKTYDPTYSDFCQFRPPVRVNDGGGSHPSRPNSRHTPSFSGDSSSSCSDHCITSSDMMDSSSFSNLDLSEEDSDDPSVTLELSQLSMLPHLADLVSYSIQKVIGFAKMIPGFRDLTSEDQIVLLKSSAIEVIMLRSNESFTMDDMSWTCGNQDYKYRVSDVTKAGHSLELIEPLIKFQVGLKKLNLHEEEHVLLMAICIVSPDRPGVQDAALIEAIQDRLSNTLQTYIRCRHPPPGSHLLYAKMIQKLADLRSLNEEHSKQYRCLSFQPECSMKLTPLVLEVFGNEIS
In short: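 VDR-UAS-bla HEK293T cells in 2% charcoal-stripped FBS were stimulated with 1-alpha,25-dihydroxyvitamin D3 (3 nM final) plus compound for 16 h at 37 C. The beta-lactamase CCF4 readout was normalized to 50 nM agonist and DMSO, and Hill fits gave IC50.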

[3] = target: Vitamin D3 receptor (Homo sapiens) (UniProt P11473); assay: qHTS assay for small molecule agonists of vitamin D receptor signaling (AID 588543);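 also: 0% = DMSO basal and 100% = reference agonist control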
In short: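 Agonist-mode beta-lactamase reporter: HEK293T VDR-UAS-bla cells in charcoal-stripped 2% FBS, compound series 16 h 37 C, CCF4 2 h RT. EC50 from Hill fit, scaled against DMSO and 50 nM calcitriol control.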

[4] = target: Thyroid hormone receptor beta (Homo sapiens) (UniProt P10828); assay: qHTS assay for small molecule agonists of thyroid hormone receptor beta signaling (AID 588545);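 also: 0% = DMSO only and 100% = 10 nM T3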
Chain of Thyroid hormone receptor beta (Homo sapiens) (P10828 whole entry, looked up): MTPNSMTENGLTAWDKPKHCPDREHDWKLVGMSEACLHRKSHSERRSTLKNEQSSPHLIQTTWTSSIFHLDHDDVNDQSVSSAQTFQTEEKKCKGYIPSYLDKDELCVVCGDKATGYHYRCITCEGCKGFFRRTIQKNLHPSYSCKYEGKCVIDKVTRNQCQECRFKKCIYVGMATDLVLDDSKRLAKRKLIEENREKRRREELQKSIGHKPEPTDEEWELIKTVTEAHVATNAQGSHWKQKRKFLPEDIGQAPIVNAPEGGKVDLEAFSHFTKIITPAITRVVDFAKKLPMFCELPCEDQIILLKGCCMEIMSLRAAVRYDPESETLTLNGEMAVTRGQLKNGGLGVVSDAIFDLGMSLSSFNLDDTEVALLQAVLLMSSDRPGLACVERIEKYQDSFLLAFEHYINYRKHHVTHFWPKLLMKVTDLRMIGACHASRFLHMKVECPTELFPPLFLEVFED
In short: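 Beta-lactamase reporter activity under TR response element control is measured in HEK 293 cells after 18 hrs compound exposure. Signal is ratiometric CCF4 fluorescence, 460/530 nm.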

[5] = target: Thyroid hormone receptor beta (Homo sapiens) (UniProt P10828); assay: qHTS assay for small molecule antagonists of thyroid hormone receptor beta signaling (AID 588547; active = well fitted inhibition curve with a large enough effect in the signal ratio, with a control signal flat, not every such curve was filed as active; the % refers to the signal ratio; also: potency is read from the fitted curve at half-maximal effect;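 as to activity change % (negative = inhibition): cells stimulated with 0.4 nM T3 agonist during compound exposure; series mostly up to about 77 µM; % is scaled to controls: 0 for no effect and ±100 for the full control effect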); conditions: TR-UAS-bla HEK293, beta-lactamase ratio, antagonist mode, 18 h
In short: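 TR-UAS-bla GripTite HEK293 cells in 2% charcoal/dextran FBS medium; compounds 0.59 nM to 92 uM with T3 at 0.4nM final, 18 h at 37 C. Beta-lactamase read by CCF4 fluorescence (460/530 nm); Hill fits gave IC50 and efficacy.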

[6] = target: Voltage-gated inwardly rectifying potassium channel KCNH2 (Homo sapiens) (UniProt Q12809); assay: qHTS Assay for Small Molecule Inhibitors of the Human hERG Channel Activity (AID 588834; active = well fitted curve in the direction sought with a large enough effect; an effect the other way counts as inactive or inconclusive;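 also: lower thallium flux fluorescence means stronger hERG block; nearly all actives have a fitted effect of over 50% in size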; also: potency is read from the fitted curve at half-maximal effect)
Chain of Voltage-gated inwardly rectifying potassium channel KCNH2 (Homo sapiens) (Q12809 whole entry, looked up): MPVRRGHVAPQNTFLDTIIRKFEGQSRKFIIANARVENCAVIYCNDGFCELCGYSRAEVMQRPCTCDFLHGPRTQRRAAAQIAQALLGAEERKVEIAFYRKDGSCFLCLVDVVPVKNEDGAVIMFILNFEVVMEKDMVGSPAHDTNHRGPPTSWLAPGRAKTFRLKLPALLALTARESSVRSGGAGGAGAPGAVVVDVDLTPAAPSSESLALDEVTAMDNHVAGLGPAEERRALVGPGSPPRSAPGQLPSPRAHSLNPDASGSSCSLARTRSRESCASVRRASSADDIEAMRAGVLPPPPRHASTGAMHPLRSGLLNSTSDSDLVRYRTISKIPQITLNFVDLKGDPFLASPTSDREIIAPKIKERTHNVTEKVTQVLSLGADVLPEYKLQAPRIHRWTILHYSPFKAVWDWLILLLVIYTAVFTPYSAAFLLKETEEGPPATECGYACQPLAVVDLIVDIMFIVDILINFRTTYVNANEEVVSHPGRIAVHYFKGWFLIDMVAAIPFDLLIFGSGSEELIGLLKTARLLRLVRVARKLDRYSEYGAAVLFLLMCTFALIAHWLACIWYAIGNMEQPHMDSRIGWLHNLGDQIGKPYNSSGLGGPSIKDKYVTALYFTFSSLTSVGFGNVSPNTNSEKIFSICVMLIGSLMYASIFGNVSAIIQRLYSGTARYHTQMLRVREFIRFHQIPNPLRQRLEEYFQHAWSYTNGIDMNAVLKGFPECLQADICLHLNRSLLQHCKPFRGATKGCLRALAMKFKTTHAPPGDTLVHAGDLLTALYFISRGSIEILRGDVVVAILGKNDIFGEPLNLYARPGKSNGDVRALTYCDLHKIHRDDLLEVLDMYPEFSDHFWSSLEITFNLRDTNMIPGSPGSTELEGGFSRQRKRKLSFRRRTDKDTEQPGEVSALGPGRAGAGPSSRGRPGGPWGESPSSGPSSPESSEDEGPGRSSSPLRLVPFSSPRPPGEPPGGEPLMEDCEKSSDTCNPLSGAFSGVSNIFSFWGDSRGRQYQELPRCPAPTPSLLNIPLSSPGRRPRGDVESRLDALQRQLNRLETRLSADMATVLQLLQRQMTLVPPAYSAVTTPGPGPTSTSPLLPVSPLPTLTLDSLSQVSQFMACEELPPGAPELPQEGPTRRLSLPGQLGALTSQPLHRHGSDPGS
In short: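 Kinetic FDSS fluorescence; U2OS + hERG BacMam (~100 virus particles/cell); FluxOR Tl+ flux; ~10 min cpd; AC50 (Hill).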

[7] = S16 Schwann cell viability assay (CellTiter-Glo assay) (AID 624031; active = well fitted curve in the direction sought with a large enough effect; an effect the other way counts as inactive or inconclusive; also: nearly all actives have a fitted effect of over 70% in size; also: potency is read from the fitted curve at half-maximal effect)
In short: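 Parental S16 cells, 24 h compound, 37 °C. ATP-luminescence viability; DMSO = 0% activity, empty wells as reference; curves classified by fit quality and efficacy.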

[8] = S16 Schwann cell PMP22 intronic element firefly luciferase assay (AID 624032; active = well fitted curve in the direction sought with a large enough effect; an effect the other way counts as inactive or inconclusive; also: nearly all actives have a fitted effect of over 30% in size; also: potency is read from the fitted curve at half-maximal effect)
In short: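 Rat S16 Schwann cells stably carrying firefly luciferase driven by a PMP22 intronic element, in 10% FBS, treated 24 h at 37 C. ONE-Glo luminescence normalized to PTC124 control and DMSO (0%); curves classed by r2, magnitude and activity.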

[9] = target: Peroxisome proliferator-activated receptor delta (Homo sapiens) (UniProt Q03181); assay: qHTS assay for small molecule antagonists of peroxisome proliferator-activated receptor delta signaling (AID 588535; active = well fitted inhibition curve with a large enough effect in the signal ratio, with a control signal flat, not every such curve was filed as active; the % refers to the signal ratio)
Chain of Peroxisome proliferator-activated receptor delta (Homo sapiens) (Q03181 whole entry, looked up): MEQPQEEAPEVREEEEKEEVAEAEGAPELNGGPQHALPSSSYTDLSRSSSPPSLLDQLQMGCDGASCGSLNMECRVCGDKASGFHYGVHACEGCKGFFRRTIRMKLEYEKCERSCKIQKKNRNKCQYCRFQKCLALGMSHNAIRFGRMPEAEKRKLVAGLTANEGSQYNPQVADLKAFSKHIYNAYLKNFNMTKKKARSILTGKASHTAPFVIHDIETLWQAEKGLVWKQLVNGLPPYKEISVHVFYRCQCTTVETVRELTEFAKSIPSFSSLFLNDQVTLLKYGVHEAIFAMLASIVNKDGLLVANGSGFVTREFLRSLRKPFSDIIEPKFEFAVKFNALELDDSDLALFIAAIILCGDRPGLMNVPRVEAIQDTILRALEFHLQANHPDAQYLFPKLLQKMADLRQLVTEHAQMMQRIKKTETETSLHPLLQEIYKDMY
In short: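 Antagonist-mode beta-lactamase reporter (GeneBLAzer PPAR-delta-UAS-bla) in HEK293T cells, 2% charcoal/dextran FBS, 4000 cells/well. Compound titrations, 18 h at 37 C; CCF4 ratio read, IC50 and efficacy from Hill fits.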

[10] = S16 Schwann cell PMP22 intronic element beta-lactamase assay (AID 624044);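 also: 0% = DMSO and -100% = potassium clavulanate positive control; nearly all actives have a fitted effect of over 15% in size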
In short: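 Rat S16 Schwann cells with beta-Lac driven by a PMP22 intronic element, compound-treated 24 h at 37 °C. LiveBLAzer FRET B/G read: 460 nm normalized to potassium clavulanate vs DMSO; 535 nm FRET as viability; concentration-effect curves classified.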

[11] = target: Glutaminase kidney isoform, mitochondrial (Homo sapiens) (UniProt O94925); assay: qHTS for Inhibitors of Glutaminase (GLS): LOPAC Validation (AID 624146; active = well fitted curve in the direction sought with a large enough effect; an effect the other way counts as inactive or inconclusive;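 also: glutamate product detected by oxidase and peroxidase coupled Amplex red fluorescence gain; series mostly up to about 46 µM; % is scaled to controls: 0 for no effect and ±100 for the full control effect; nearly all actives have a fitted effect of over 60% in size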)
In short: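 Glutamate formation by hKGA was monitored fluorometrically using coupled glutamate oxidase, HRP and Amplex Red. Substrate was added as 1 mM L-glutamine solution; incubation was 30 min at RT after an initial read.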

[12] = target: Glucagon-like peptide 1 receptor (Homo sapiens) (UniProt P43220); assay: qHTS of GLP-1 Receptor Agonists: LOPAC Validation (AID 624148; active = well fitted curve in the direction sought with a large enough effect; an effect the other way counts as inactive or inconclusive;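 also: 0% is about no effect; higher luminescence signal means agonism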)
Chain of Glucagon-like peptide 1 receptor (Homo sapiens) (P43220 whole entry, looked up): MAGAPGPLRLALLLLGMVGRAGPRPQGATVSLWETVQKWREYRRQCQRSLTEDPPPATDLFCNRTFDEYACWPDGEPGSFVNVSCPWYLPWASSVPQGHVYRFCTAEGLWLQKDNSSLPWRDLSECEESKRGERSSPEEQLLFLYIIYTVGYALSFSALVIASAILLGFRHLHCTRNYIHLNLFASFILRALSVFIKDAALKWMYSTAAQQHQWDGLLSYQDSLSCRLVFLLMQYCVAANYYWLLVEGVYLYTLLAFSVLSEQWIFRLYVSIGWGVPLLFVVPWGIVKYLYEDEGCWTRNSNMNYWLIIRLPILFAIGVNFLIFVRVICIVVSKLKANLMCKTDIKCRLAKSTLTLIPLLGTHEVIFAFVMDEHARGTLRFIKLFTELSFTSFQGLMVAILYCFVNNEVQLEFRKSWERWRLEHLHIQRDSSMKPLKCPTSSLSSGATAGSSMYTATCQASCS
In short: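 HEK293 cells stably co-expressing GLP-1R and a cAMP-responsive luciferase reporter, plated 12 hours before compound, then incubated 4-6 hr at 37 deg C. Luminescence read 12 min after detection reagent.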

[13] = qHTS of Nrf2 Activators: LOPAC Validation (AID 624149; active = well fitted curve in the direction sought with a large enough effect; an effect the other way counts as inactive or inconclusive; also: 0% is about no effect)
In short: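 AREc32_Fluc cells, 1000/well in OPTI-MEM with 5% FBS, grown overnight, then exposed to compounds for 24 hr at 37 deg C, 5% CO2. ARE-driven firefly luciferase read by Steady-Glo luminescence after 30 min at RT.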

[14] = HTS Assay for Allosteric Antagonists of the Human D2 Dopamine Receptor: Hit Validation in HTRF (AID 624455; active = well fitted curve in the direction sought with a large enough effect; an effect the other way counts as inactive or inconclusive; also: potency is read from the fitted curve at half-maximal effect;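 also: stable D1 dopamine receptor cell line scored for blocking the D1 response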)
In short: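 Hit validation in cells stably expressing the D1 dopamine receptor, run in HTRF format. Compounds were tested for their ability to inhibit the D1-mediated response.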

[15] = qHTS assay for small molecule agonists of retinoid X receptor alpha signaling (AID 588544); conditions: HEK293T RXRa-UAS-bla, beta-lactamase reporter, 18 h; 530 nm emission
[16] = target: Retinoic acid receptor RXR-alpha (Homo sapiens) (UniProt P19793); assay: as above
Chain of Retinoic acid receptor RXR-alpha (Homo sapiens) (P19793 whole entry, looked up): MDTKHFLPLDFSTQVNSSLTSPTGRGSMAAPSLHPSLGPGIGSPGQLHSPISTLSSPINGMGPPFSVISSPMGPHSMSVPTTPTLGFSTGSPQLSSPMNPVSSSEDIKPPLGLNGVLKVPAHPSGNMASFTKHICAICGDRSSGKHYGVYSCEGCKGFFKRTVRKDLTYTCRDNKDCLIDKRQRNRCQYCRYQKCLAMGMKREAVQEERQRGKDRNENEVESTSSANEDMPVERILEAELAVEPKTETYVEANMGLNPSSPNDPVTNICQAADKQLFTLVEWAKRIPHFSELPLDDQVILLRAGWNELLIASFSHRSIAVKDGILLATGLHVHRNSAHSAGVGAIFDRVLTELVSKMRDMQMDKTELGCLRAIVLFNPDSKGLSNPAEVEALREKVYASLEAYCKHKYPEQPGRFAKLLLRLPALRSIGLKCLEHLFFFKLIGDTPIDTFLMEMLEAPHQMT

[17] = qHTS assay for small molecule antagonists of retinoid X receptor alpha signaling (AID 588546; active = well fitted inhibition curve with a large enough effect in the signal ratio, with a control signal flat, not every such curve was filed as active; the % refers to the signal ratio;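 also: cells stimulated with 9-cis-retinoic acid as agonist; % is scaled to controls: 0 for no effect and ±100 for the full control effect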); conditions: HEK293T RXRa-UAS-bla, beta-lactamase ratio, antagonist mode; measured here: W530 green channel, cytotoxicity proxy
In short: (§1)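 Beta-lactamase reporter inhibition, read as CCF4 fluorescence ratio (ex 405, em 460/530 nm) after 2 h at RT. HEK293T UAS-bla cells, 2500/well, were stimulated with 9-cis-RA at 500 or 100 nM final alongside test compound for 18 h at 37 C.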

[18] = target: Retinoic acid receptor RXR-alpha (Homo sapiens) (UniProt P19793); assay: as above; conditions: HEK293T RXRa-UAS-bla, beta-lactamase ratio, antagonist mode
In short: as §1

[19] = target: Luciferin 4-monooxygenase (Photinus pyralis) (UniProt P08659); assay: Biochemical firefly luciferase enzyme assay for NPC (AID 624030; active = well fitted curve in the direction sought with a large enough effect; an effect the other way counts as inactive or inconclusive;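 also: purified P. pyralis luciferase at 10 nM with luciferin and ATP substrate; series mostly up to about 59 µM; 0% = DMSO and -100% = full luciferase inhibition by PTC124 control; nearly all actives have a fitted effect of over 70% in size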)
Chain of Luciferin 4-monooxygenase (Photinus pyralis) (P08659 whole entry, looked up): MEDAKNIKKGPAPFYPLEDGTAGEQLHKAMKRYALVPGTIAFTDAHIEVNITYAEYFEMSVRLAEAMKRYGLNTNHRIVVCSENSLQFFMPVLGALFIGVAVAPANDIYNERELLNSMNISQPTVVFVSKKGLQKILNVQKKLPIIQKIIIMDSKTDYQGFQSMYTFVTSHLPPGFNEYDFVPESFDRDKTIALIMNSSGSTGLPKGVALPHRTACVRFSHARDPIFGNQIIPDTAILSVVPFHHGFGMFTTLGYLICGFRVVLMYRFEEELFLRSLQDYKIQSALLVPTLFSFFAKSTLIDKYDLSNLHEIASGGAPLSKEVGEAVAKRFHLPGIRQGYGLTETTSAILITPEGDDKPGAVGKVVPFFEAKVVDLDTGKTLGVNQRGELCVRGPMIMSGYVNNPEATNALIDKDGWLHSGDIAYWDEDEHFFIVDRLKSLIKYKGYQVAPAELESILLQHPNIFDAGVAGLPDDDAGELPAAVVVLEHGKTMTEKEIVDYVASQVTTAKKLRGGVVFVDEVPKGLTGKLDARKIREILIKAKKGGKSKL
In short: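 Purified P. pyralis luciferase at 10 nM in 50 mM Tris Acetate (final), luminescence read within 5 minutes of enzyme addition to compounds. Activity normalised to PTC124 versus DMSO; concentration-response curves classed by r2, magnitude and activity.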

CN(C)c1ccc(C(=C2C=CC(=[N+](C)C)C=C2)c2ccc(N(C)C)cc2)cc1
active: Potency [1] 44.7 µM | Potency [5] 28.2 µM | Potency [6] 10 µM and 12.6 µM | Potency [7] 9.07 µM | Potency [8] 9.07 µM
inactive: outcome [2] | outcome [3] | outcome [4]

CN(C)CCc1c[nH]c2ccc(C[C@H]3COC(=O)N3)cc12
inactive: Potency [6]

Nc1nc(N)c2nc(CNc3ccc(C(=O)NC(CCC(=O)O)C(=O)O)cc3)cnc2n1 (configuration not stated)
inactive: outcome [9] | outcome [2] | Potency [6] | Potency [7] | Potency [10] | outcome [11] | outcome [12] | outcome [13] | Potency [14]

CNNCc1ccc(C(=O)NC(C)C)cc1
inactive: Potency [6]

C[C@@H]1C[C@H]2[C@@H]3CCC4=CC(=O)C=C[C@]4(C)[C@@]3(Cl)[C@@H](O)C[C@]2(C)[C@@]1(OC(=O)c1ccco1)C(=O)CCl
active: Potency [6] 5.01 µM

COC(c1ccccc1)(c1ccccc1)[C@H](Oc1nc(C)cc(C)n1)C(=O)O
inactive: Potency [6]

OC(Cn1cncn1)(Cn1cncn1)c1ccc(F)cc1F
-2.01%: max response [17]
inactive: Potency [1] | outcome [2] | outcome [3] | outcome [16] | outcome [4] | max response [18] 6.23% | activity change % (negative = inhibition) [5] -14.2% | Potency [6] | Potency [19] | Potency [7] | Potency [8] | Potency [10]
-28.2%: max response [15]

O=C(N[C@H](CO)[C@H](O)c1ccc([N+](=O)[O-])cc1)C(Cl)Cl
-13.6%: max response [15]
inactive: outcome [9] | Potency [1] | outcome [16] | outcome [4] | max response [18] 39.9% and -11.1% | activity change % (negative = inhibition) [5] 0.142% and 20.5%
-5.3% and -7.21%: max response [17]

CC1=NN(c2ccccc2)C(=O)C1
inactive: outcome [9] | outcome [4] | max response [18] 23.1% | activity change % (negative = inhibition) [5] -16% and 3.19% | Potency [6] | Potency [19] | Potency [7] | Potency [10]
3.18%: max response [17]

CC(=O)Oc1ccccc1C(=O)Nc1ncc([N+](=O)[O-])s1
inactive: outcome [9] | outcome [4] | Potency [6]

NNC(=O)c1ccncc1
inactive: outcome [9] | Potency [1] | outcome [2] | outcome [3] | outcome [16] | outcome [4] | max response [18] 3.12% | activity change % (negative = inhibition) [5] 10.5% | Potency [19]
1.75%: max response [17]
1.41%: max response [15]

CC(=O)[C@H]1CC[C@H]2[C@@H]3CCC4=CC(=O)CC[C@]4(C)[C@H]3CC[C@]12C
inactive: outcome [3] | outcome [4] | outcome [11] | outcome [12] | outcome [13] | Potency [14]

N=C(N)c1ccc(OCCCCCOc2ccc(C(=N)N)cc2)cc1
18.8%: max response [15]
inactive: outcome [9] | outcome [2] | outcome [3] | outcome [16] | outcome [4] | activity change % (negative = inhibition) [5] -26.1% | Potency [7]

CCC(=O)O[C@]1(C(=O)SCF)[C@H](C)C[C@H]2[C@@H]3C[C@H](F)C4=CC(=O)C=C[C@]4(C)[C@@]3(F)[C@@H](O)C[C@@]21C
inactive: Potency [6]

Cc1noc(NS(=O)(=O)c2ccc(N)cc2)c1C
3.43%: max response [15]
inactive: outcome [9] | Potency [1] | outcome [16] | outcome [4] | max response [18] 10.6% and -8.28% | Potency [6] | Potency [7] | Potency [8]
9.97% and -11.9%: max response [17]

COc1ccc2cc3[n+](cc2c1OC)CCc1cc2c(cc1-3)OCO2
inactive: outcome [2] | outcome [3] | outcome [4] | max response [18] -28% | activity change % (negative = inhibition) [5] -20.8% | Potency [6] | Potency [19] | Potency [7]
2.18%: max response [17]

C[C@@H]1CN(c2c(F)c(N)c3c(=O)c(C(=O)O)cn(C4CC4)c3c2F)C[C@H](C)N1
inactive: Potency [6]

CC(C)C1CCC(C(=O)N[C@H](Cc2ccccc2)C(=O)O)CC1 (some centres not stated)
inactive: Potency [6]

Cc1nnc(NS(=O)(=O)c2ccc(N)cc2)s1
inactive: outcome [2] | outcome [3] | outcome [16] | outcome [4] | max response [18] -2.27% | activity change % (negative = inhibition) [5] -6.41% | Potency [6] | Potency [19] | Potency [7]
-2.81%: max response [17]
-10.5%: max response [15]

Cn1c(=O)c2c(ncn2CC(O)CO)n(C)c1=O (configuration not stated)
inactive: Potency [6]

N[C@@H](Cc1ccc(O)c(O)c1)C(=O)O
active: Potency [14] 8.2 µM
inactive: Potency [1] | outcome [2] | outcome [16] | outcome [4] | max response [18] 0.985% | activity change % (negative = inhibition) [5] -11.9% | Potency [10] | outcome [12] | outcome [13]
-19.3%: max response [17]
-21.2%: max response [15]

C[C@]12C=CC(=O)C=C1CC[C@@H]1[C@@H]2C(=O)C[C@@]2(C)[C@H]1CC[C@]2(O)C(=O)CO
13.7%: max response [15]
4.53%: max response [17]
inactive: outcome [2] | outcome [3] | outcome [16] | outcome [4] | max response [18] -10.9% | activity change % (negative = inhibition) [5] -0.0632% | Potency [6] | Potency [19] | Potency [7] | Potency [10]

Cc1cc(NS(=O)(=O)c2ccc(N)cc2)no1
12.4%: max response [15]
-9.35%: max response [17]
inactive: outcome [2] | outcome [3] | outcome [16] | outcome [4] | max response [18] 6.61% | activity change % (negative = inhibition) [5] -2.53% | Potency [7]

Source: PubChem BioAssay (NCATS)
